Measurements taken from PMC7862700, “An all-to-all approach to the identification of sequence-specific readers for epigenetic DNA modifications on cytosine”.

Key:
Test in all cases: DAPPL (digital affinity profiling via proximity ligation, sequencing); 10 mM Tris-HCl pH 7.5, 50 mM NaCl, 1 mM DTT, 4% glycerol, room temperature, 30 min; GST-TFs on glutathione beads, 16-mer random dsDNA library, 0.1% formaldehyde crosslink after washing; high values mean tight binding
Details in all cases: protein: recombinant; tags: N-terminal GST; dsDNA, one strand shown
FLI1 = molecular target: T1, FLI1 (Homo sapiens, UniProt Q01543 1-452)
T1 sequence: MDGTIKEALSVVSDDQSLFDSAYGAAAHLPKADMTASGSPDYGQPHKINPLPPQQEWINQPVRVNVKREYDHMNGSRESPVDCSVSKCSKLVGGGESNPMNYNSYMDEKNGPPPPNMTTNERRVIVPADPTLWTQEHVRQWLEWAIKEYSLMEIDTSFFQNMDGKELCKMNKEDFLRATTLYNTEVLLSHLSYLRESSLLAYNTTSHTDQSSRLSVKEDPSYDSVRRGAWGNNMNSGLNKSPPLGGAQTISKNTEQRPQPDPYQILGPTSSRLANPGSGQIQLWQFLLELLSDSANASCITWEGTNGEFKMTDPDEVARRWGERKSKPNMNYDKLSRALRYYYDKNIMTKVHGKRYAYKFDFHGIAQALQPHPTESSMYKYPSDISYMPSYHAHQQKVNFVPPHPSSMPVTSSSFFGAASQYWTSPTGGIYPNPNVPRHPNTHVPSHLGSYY
How it was run: (§1)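 Human transcription factors fused to GST were expressed in yeast, captured on glutathione beads, given DNA barcodes and pooled with a GST-only negative control. Pools were incubated with 200 nmole of a 16-mer random double-stranded DNA library in Tris/NaCl/DTT/glycerol buffer at room temperature for 30 min. They were then washed, crosslinked with 0.1% formaldehyde, proximity-ligated (BsaI/T4 ligase, 1 h, 37 °C), PCR-amplified and sequenced on an Illumina NextSeq500. Binding signal is each 6-mer's read frequency for a factor divided by its frequency for the GST control.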

ELK1 = molecular target: T2, ELK1 (Homo sapiens, UniProt P19419 1-428)
T2 sequence: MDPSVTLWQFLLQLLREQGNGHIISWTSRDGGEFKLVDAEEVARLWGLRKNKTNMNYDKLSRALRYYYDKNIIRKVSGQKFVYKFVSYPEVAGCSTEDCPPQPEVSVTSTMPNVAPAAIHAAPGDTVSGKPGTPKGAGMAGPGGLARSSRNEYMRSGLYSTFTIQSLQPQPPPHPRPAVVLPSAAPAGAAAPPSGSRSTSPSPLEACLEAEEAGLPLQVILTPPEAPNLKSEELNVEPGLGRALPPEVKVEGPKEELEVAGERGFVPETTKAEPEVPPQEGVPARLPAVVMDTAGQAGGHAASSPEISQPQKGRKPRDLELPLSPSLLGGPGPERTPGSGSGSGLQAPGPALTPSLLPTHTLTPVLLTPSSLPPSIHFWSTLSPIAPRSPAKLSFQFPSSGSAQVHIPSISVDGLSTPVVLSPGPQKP
How it was run: as §1

GABPA = molecular target: T3, GABPA (Homo sapiens, UniProt Q06546 1-454)
T3 sequence: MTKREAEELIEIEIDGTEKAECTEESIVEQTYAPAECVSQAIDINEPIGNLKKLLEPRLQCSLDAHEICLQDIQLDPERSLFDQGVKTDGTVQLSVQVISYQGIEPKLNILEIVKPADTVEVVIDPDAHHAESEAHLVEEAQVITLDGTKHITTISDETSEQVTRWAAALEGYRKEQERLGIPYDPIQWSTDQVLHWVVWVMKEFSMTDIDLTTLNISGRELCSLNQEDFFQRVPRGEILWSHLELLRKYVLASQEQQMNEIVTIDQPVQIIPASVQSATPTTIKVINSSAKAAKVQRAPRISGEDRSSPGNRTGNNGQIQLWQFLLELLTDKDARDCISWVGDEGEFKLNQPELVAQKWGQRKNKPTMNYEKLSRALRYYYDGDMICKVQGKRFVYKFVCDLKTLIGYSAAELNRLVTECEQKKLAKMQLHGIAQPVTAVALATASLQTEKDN
How it was run: as §1

ERG = molecular target: T4, ERG (Homo sapiens, UniProt P11308 1-479)
T4 sequence: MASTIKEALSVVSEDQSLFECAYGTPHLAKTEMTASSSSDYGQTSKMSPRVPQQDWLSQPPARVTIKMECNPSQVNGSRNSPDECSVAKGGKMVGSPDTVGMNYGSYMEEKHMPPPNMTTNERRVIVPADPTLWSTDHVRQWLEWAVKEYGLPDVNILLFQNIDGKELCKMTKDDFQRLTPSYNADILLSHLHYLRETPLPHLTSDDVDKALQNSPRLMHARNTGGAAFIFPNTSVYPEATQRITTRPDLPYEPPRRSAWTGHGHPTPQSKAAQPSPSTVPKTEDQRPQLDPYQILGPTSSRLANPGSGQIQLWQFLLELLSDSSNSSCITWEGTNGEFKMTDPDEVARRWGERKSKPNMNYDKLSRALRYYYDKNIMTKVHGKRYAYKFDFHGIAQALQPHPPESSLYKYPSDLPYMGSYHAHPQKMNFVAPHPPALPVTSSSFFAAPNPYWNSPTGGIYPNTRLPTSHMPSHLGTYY
How it was run: as §1

ELF1 = ELF1 (Homo sapiens, UniProt P32519 1-619)
ELF1, sequence (P32519 whole entry): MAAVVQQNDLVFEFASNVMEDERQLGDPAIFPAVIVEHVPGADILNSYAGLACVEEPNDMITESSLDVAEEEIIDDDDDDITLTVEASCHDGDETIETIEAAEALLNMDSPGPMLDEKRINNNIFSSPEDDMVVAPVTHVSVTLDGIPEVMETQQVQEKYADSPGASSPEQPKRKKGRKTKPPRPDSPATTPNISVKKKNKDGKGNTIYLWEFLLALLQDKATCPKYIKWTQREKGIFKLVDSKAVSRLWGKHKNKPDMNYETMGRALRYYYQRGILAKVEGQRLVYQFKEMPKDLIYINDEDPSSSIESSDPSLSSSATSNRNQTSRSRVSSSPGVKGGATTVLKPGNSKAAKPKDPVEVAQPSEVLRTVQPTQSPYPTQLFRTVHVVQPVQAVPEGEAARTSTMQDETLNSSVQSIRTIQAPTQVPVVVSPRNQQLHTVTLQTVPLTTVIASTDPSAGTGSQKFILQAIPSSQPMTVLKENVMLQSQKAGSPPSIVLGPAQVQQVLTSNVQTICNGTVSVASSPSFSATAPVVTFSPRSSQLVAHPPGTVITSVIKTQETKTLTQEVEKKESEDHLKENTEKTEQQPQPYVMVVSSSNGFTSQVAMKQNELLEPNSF
How it was run: as §1

EHF = molecular target: T5, EHF (Homo sapiens, UniProt Q9NZC4 1-300)
T5 sequence: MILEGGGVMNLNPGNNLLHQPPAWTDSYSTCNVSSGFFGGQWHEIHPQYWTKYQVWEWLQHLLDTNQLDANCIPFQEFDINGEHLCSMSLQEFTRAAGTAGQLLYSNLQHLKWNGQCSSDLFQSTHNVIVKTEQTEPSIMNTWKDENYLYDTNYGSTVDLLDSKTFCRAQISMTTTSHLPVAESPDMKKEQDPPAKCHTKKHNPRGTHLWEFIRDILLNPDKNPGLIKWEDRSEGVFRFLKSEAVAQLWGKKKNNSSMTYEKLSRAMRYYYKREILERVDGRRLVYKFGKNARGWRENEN
How it was run: as §1

SPI1 = SPI1 (Homo sapiens, UniProt P17947 1-270)
How it was run: as §1

SPIB = SPIB (Homo sapiens, UniProt Q01892 1-262)
SPIB, sequence (Q01892 whole entry): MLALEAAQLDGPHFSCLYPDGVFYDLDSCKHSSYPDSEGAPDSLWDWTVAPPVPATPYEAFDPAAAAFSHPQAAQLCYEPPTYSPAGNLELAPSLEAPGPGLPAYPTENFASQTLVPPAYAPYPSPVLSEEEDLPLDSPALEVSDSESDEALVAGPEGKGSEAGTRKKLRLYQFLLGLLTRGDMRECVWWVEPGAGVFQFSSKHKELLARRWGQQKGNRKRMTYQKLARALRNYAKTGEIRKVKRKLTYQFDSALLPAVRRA
How it was run: as §1

ELK3 = molecular target: T6, ELK3 (Homo sapiens, UniProt P41970 1-407)
T6 sequence: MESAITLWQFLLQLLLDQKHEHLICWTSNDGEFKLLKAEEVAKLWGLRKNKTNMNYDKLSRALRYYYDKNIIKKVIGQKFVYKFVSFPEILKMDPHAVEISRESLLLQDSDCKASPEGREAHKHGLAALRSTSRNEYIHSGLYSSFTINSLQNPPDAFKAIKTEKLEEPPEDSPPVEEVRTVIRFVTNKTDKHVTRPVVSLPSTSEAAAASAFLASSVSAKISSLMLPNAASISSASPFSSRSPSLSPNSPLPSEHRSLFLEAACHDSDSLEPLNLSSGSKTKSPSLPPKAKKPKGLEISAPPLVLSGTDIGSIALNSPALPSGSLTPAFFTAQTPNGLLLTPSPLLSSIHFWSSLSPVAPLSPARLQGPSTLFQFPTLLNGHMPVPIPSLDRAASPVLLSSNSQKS
How it was run: as §1

**Q.** TAAATG was tested. Which binding signal (FLI1) did it give?
**A.** 1.22 fold enrichment (6-mer frequency, TF over GST control)

**Q.** What about the binding signal (ELK1) of the same sequence?
**A.** 1.21 fold enrichment (6-mer frequency, TF over GST control)

**Q.** What about the binding signal (GABPA) of the same sequence?
**A.** 1.34 fold enrichment (6-mer frequency, TF over GST control)

**Q.** And the binding signal (ERG)?
**A.** 1.27 fold enrichment (6-mer frequency, TF over GST control)

**Q.** And the binding signal (ELF1)?
**A.** 1.34 fold enrichment (6-mer frequency, TF over GST control)

**Q.** What about the binding signal (EHF) of the same sequence?
**A.** 1.27 fold enrichment (6-mer frequency, TF over GST control)

**Q.** And the binding signal (SPI1)?
**A.** 1.36 fold enrichment (6-mer frequency, TF over GST control)

**Q.** What about the binding signal (SPIB) of the same sequence?
**A.** 1.35 fold enrichment (6-mer frequency, TF over GST control)

**Q.** And the binding signal (ELK3)?
**A.** 1.29 fold enrichment (6-mer frequency, TF over GST control)
